Data from PubChem BioAssay (NCI).
This is part of a sample that, as a whole, favours compounds with a hit. Of some 79,000 tested, about 15% had one in any assay. Calls of active or inactive are those of the source. Cut-off read from the data, not from the text of the source: active = growth inhibition above about 70%; inactive = the rest.

Assay: NCI Yeast Anticancer Drug Screen. Data for the wt1 strain (AID 149);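 note: 0% = growth of vehicle-treated wt1 cultures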
Conditions: S. cerevisiae wt1 strain (SPY 50644) growth inhibition, active compounds read high
Method: Growth inhibition of yeast strains with defined genetic alterations is measured as a screen for potential anti-cancer activity. Selected strains with alterations in DNA damage repair or cell cycle control were exposed to compounds and growth inhibition was measured relative to vehicle treated controls. The strain used in this assay is wt1

Measured: growth inhibition

C[C@]12CCc3nonc3C1CC[C@@H]1C2CC[C@]2(C)C(=O)CCC12 (stereo not given in full)
inactive: at 1.2 µM 0% | at 3.7 µM -2% | at 11.0 µM -4% | at 33.0 µM 6% | at 100.0 µM 21%

COC(=O)C1C2c3ccccc3C(c3ccccc32)C1C(=O)OC (stereo not given)
inactive: at 1.2 µM 7% | at 3.7 µM 5% | at 11.0 µM 5% | at 33.0 µM 8% | at 100.0 µM 7%

C=CC[N+]12CN3CN(CN(C3)C1)C2
inactive: at 1.2 µM -10% | at 3.7 µM -28% | at 11.0 µM -21% | at 33.0 µM -23% | at 100.0 µM 41%

CC[C@@]1(O)C(=O)OCc2c1cc1n(c2=O)Cc2cc3ccccc3nc2-1
inactive: at 1.2 µM 2% | at 3.7 µM 39%
active: at 11.0 µM 90% | at 33.0 µM 94% | at 100.0 µM 95%

CCCCCCCCCC[Se]C#N
inactive: at 1.2 µM -4% | at 3.7 µM 2% | at 11.0 µM -3% | at 33.0 µM 6% | at 100.0 µM 48%

NCCc1ccc(OCc2ccccc2)c(OCc2ccccc2)c1
inactive: at 1.2 µM 0% | at 3.7 µM -6% | at 11.0 µM -28%
active: at 33.0 µM 74% | at 100.0 µM 97%

Cc1nc2ccccc2cc1C[N+]12CN3CN(CN(C3)C1)C2
inactive: at 1.2 µM 0% | at 3.7 µM -2% | at 11.0 µM 0% | at 33.0 µM 3% | at 100.0 µM 20%

COC(=O)C1c2cc3c(c(O)c2C(O)CC1(C)O)C(=O)c1c(O)cc2c(c1C3=O)OC1OC2(C)C(O)C(N(C)C)C1O (stereo not given)
active: at 100.0 µM 75%
inactive: at 1.2 µM 2% | at 3.7 µM 1% | at 11.0 µM 17% | at 33.0 µM 34%
